From PubChem BioAssay
HCMV inh = qHTS Assay for inhibitors of the human cytomegalovirus (HCMV); HFF cells, HCMV-luciferase reporter, 72 h; active compounds read low; 4.5% of 410,000 active; activity change, negative = inhibition, % at 57.5 µM; AID 1259415, 2018; in the data active = activity change below about -60%; inconclusive = no clear call, values can overlap the other calls; inactive = above about -39%
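Luciferase read-out from HCMV-luciferase-infected HFFs (MOI 1 PFU/cell) 72 h post infection at 37C; compounds added after 16 h cell attachment; activity normalized between buffer-only basal and Salinomycin (10uM) inhibitor controls.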
Pf growth 96h = Primary qHTS for delayed death inhibitors of the malarial parasite plastid, 96 hour incubation | AID 504834, 2011 | 6.9% of 320,000 active | Potency, µM (titrated, usually from 28.7 µM), for inactives: at the highest dose activity change, negative = inhibition, most hits filed as inhibitors | P. falciparum luciferase reporter growth, 96 h; also: potency is read from the fitted curve at half-maximal effect
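P. falciparum expressing integrated firefly luciferase grown in erythrocytes (2% hematocrit, 0.05% parasitemia final) with compounds for 96 hours at 37 C, 5% CO2. Growth inhibition read as loss of luminescence after adding luciferase detection reagent.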
Marburg entry inh = qHTS for inhibitors of binding or entry into cells for Marburg Virus; Marburg virus pseudotyped entry inhibition, cell reporter; Potency, µM (titrated, usually from 37.8 µM), inactives show at the top dose activity change, negative = inhibition, usual class: inhibitors; 1.8% of 300,000 active; AID 540276, 2011; calls by dose curve; tested in HEK293 cells; also: potency is read from the fitted curve at half-maximal effect
Pf growth 48h = Primary qHTS for delayed death inhibitors of the malarial parasite plastid, 48 hour incubation. Potency, µM (series often up to 28.7 µM), inactives show at the top dose activity change, negative = inhibition, most hits filed as inhibitors. P. falciparum luciferase growth in erythrocytes, 48 h. 5.9% of 310,000 active; also: potency is read from the fitted curve at half-maximal effect
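Here the parasites carry a stable luciferase gene and grow inside erythrocytes in Albumax-based RPMI medium with compound for one erythrocytic cycle. Activity is scored as loss of luminescent signal.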
Lassa entry inh = qHTS for Inhibitors of binding or entry into cells for Lassa Virus. 1.2% of 300,000 active. Lassa virus pseudotype entry inhibition, cell reporter. AID 540256, 2011. Potency, µM (highest dose often 37.9 µM), for the others: top-dose activity change, negative = inhibition, hits mostly inhibitors; calls by dose curve; tested in HEK293 cells; also: potency is read from the fitted curve at half-maximal effect; nearly all actives have a fitted effect of over 50% in size
HCV inhibitor = qHTS Assay for Inhibitors of Hepatitis C Virus (HCV); AID 651820, 2012; Potency, µM (doses to about 41.8 µM), for inactives: at the top dose activity change, negative = inhibition, hits mostly inhibitors; 3.4% of 340,000 active; Huh7.5.1 HCVcc-Cre infection, luciferase reporter, 44 h; also: potency is read from the fitted curve at half-maximal effect
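Reporter virus HCVcc-Cre (~0.5 moi) infects cells exposed to compound; seeding density 1,000 cells/well with 4 h settling beforehand. Luminescence, 15 sec read, taken 44 h post-infection following a 15 min RT substrate incubation.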
Active calls of the source: *; ? = inconclusive; nt = no result given; + = active, no number; [ ] = another dose, or the depositor's remark. Shown are actives, neighbours in structure and some others; about 14% of the full set was active somewhere. Unless noted, calls follow the shape of the dose curve; as a rule, active = well fitted inhibition curve with a large enough effect; inconclusive = small, poorly fitted or top-dose-only effect, or another doubt; inactive = no such curve, though single readings can be large or run the other way. % is scaled to controls: 0 for no effect and ±100 for the full control effect.

SMILES	HCMV inh	Pf growth 96h	Marburg entry inh	Pf growth 48h	Lassa entry inh	HCV inhibitor
Cc1ccccc1CN1C[C@@H]2C[C@@H](c3cnc(N4CCOCC4)s3)N3CCC[C@@]23C1=O	-76*	13%	nt	?	nt	?
COc1ccc(N(CCCN2C(=O)c3cccc4cccc(c34)C2=O)C(=O)c2cccs2)cc1	-21	?	2%	-13%	0%	?
CCOC(=O)C1CCN(C(=O)CN2C(=O)COc3ccc(C(C)(C)C)cc32)CC1	-37	10µM*	nt	-18%	nt	-2%
COc1ccc(-c2nnc3ccc(SCC(=O)Nc4cc(C)on4)nn23)cc1	nt	?	nt	-15%	nt	nt
CC(=O)Nc1cccc(-c2ccnc3c2CC(C(=O)NCCc2ccccc2)O3)c1 (stereo not drawn)	-86*	nt	nt	nt	nt	nt
CCN(CC)C(=O)CSC1=C(C#N)C(c2cccs2)C=C(C)N1 (stereo not drawn)	-16	?	7.9µM*	1%	?	-25%
CC(=O)N1C[C@H]2CON(C)[C@H]2C[C@H]1c1ccccc1	2	nt	nt	nt	nt	nt
COc1cc2c(cc1OC)/C(=C/C#N)NC(C)(C)C2	-28	?	0%	9.3µM*	-1%	?
CC(=O)c1c(C)[nH]c(C(=O)OCC(=O)NCCc2ccc(Cl)cc2)c1C	10	?	?	nt	?	11µM*
Fc1cccc(Cl)c1/C=N/Nc1ccccn1	153	87%	3%	99%	23%	?
O=S(=O)(NCc1ccccc1)c1cccc(S(=O)(=O)N2CCOCC2)c1	?	0.059µM*	-21%	nt	-1%	-2%
N#Cc1ccc[n+](CC(=O)c2ccc(Cl)cc2)c1	3	7.4µM*	?	-3%	22%	0%
COc1ccc(C(=O)N(C)Cc2ccccc2F)cc1S(=O)(=O)N1CCCC1	-29	?	nt	?	nt	6%
COc1cccc(/C=N/Nc2ccc(S(=O)(=O)O)cc2)c1O	35	68%	6%	31%	-1%	2%
O=C(N/N=C(\c1ccccc1)c1cccnc1)c1ccc(O)cc1	24	2%	-9%[46.1 µM]	0%	-22%[46.1 µM]	3%
CCc1ccc(C2=Nn3c(nnc3-c3cccs3)SC2)cc1	-10	1.9µM*	-11%	2.1µM*	-24%	?
Cc1ccccc1C=O	-17	-28%	nt	6%	nt	14%
c1ccc(/N=C2\N=C(Nc3ccccn3)c3ccccc32)nc1	-99*	nt	?	nt	?	?
COC(=O)[C@@]12C[C@@H](CC(=O)NCc3cccc4ccccc34)C(=O)N(Cc3ccccc3)C1=CCC(C)(C)C2	-33	nt	nt	nt	nt	nt
COc1ccccc1/C=C/C=N/n1c(-c2ccncc2)n[nH]c1=S	11	7.4µM*	?	-2%	-23%	-9%
COc1cc(/C=N/N=C2/NC(=O)C(CC(=O)O)S2)ccc1OCc1ccc(Cl)cc1 (stereo not drawn)	13	?	48%	41%	-7%	2%
COc1ccc(Cl)cc1NC(=O)CN(C1CCCCC1)S(C)(=O)=O	24	?	-12%	2%	12%	4.5µM*
Cc1oc2ncn(C)c(=O)c2c1C(=O)NC(C)c1ccccc1 (stereo not drawn)	3	nt	nt	nt	-3%[46.1 µM]	nt
CCc1ccc(C(=O)NC(Cc2c[nH]c3ccccc23)C(=O)OCC(=O)c2ccc(Br)cc2)cc1 (stereo not drawn)	0	nt	nt	nt	-23%[46.1 µM]	nt
CCOc1ccccc1NC(=O)CSc1nnnn1-c1ccc(C(=O)OC)cc1	-20	4.1µM*	18%	13%	-3%	-5%
SMILES	HCMV inh	Pf growth 96h	Marburg entry inh	Pf growth 48h	Lassa entry inh	HCV inhibitor
COc1ccc(C2c3ccc(O)cc3Oc3ncn4nc(-c5ccncc5)nc4c32)cc1OC (stereo not drawn)	33	3.3µM*	?	1.3µM*	?	?
Cc1noc(-c2ccc(Cl)cc2)c1C(=O)O/N=C(\N)c1ccc(C(C)(C)C)cc1	-100*	?	?	?	?	?
Cc1cccc(C(=O)Nc2ccc(C(=O)/C=C/c3cccnc3)cc2)c1	18	4%	?	-13%	?	?
CCOC(=O)c1cc(CC)sc1NC(=O)Cc1ccsc1	?	3.3µM*	-21%	22%	-8%	5.6µM*
O=C(NCCC1=CCCCC1)c1cc(S(=O)(=O)N2CCOCC2)ccc1F	-18	-17%	-12%[46.1 µM]	-5%	5%	?
COC(=O)C1=CN(CC2CCCO2)C=C(C(=O)OC)C1c1cc(OC)c(OC)c(OC)c1 (stereo not drawn)	52	4.1µM*	1%	?	?	-2%
O=C(NCC[C@@H]1CC[C@@H](NS(=O)(=O)c2ccccc2)[C@@H](CO)O1)c1cc(Cl)cc(Cl)c1	8	nt	nt	nt	nt	nt
CCC(C)C(=O)OC1CCC=C2C=CC(C)C(CCC3CC(O)CC(=O)O3)[C@@H]21 (stereo partly drawn)	nt	1%	nt	-2%	nt	nt
Cc1cc(C)n(-c2ccc(F)cc2CN2CCN(C3CCCC3)C(CCO)C2)n1 (stereo not drawn)	-33	1.7µM*	-20%[46.1 µM]	19%	5%	18%
CCOC(=O)C1=C(COC(=O)CCCOc2ccccc2)NC(=O)NC1C (stereo not drawn)	-14	29%	2%	?	3%	0%
O=C(c1ccc(F)cc1)C1CCN(CCn2c(=S)[nH]c3ccccc3c2=O)CC1	nt	4.3µM*	nt	3.8µM*	nt	nt
COC(=O)c1ccc(CN2CCCC(C(=O)c3cc(F)ccc3OC)C2)cc1 (stereo not drawn)	69	?	nt	8%	nt	-8%
O=C(COc1ccccc1)Nc1nnc(-c2ccc(F)cc2)o1	-37	12µM*	0%[46.1 µM]	22%	18%[46.1 µM]	2%
CC(=O)c1c(O)cc(O)c(C(C)=O)c1O	nt	-11%	nt	10µM*	nt	3.5µM*
COc1ccc(-c2cn[nH]c2N)cc1OC	-15	110%	?	nt	-1%	1%
C(=N/n1c2ccccc2c2ccccc21)/c1ccco1	43	nt	-23%[46.1 µM]	22%	-2%	8.9µM*
COc1ccc(CCC(=O)NCCc2csc(-c3cccc(F)c3)n2)cc1	17	nt	nt	nt	11%[46.1 µM]	nt
O=C(N/N=C/c1ccc2ncccc2c1)c1ccco1	5	234%	1.3µM*	132%	2.5µM*	-23%
O=C(C1COc2ccccc2O1)N1CCN(Cc2ccccc2)CC1 (stereo not drawn)	-11	8.3µM*	nt	30%	nt	7%
CCc1ccc(-c2cc(C)no2)cc1S(=O)(=O)NCCCN1CCN(c2ccccc2)CC1	?	?	nt	13µM*	nt	2µM*
Clc1ccc(OCc2nc(-c3ccncc3)no2)c(Cl)c1	116	10µM*	?	-58%	?	?
CCc1nnc(SCC(=O)N(CC)c2ccccc2)c2cc3oc(C)cc3n12	10	nt	nt	nt	0%[46.1 µM]	nt
